High-throughput results as filed in PubChem BioAssay.
Compounds with a hit are over-represented: about 2% of the library has one in this group of screens.
TLR4 MyD88 comp: inhibitors of TLR4-MyD88 association in cells, primary screen, cell-based, HeLa CL3-4, BLA complementation, FRET ratio. inhibition, % at 8.4 µM. AID 861, 2007. Toll-like receptor 4 (Homo sapiens) + Myeloid differentiation primary response protein …. 200,000 tested, 0.18% active. HeLa CL3-4 TLR4/MyD88 BLA complementation; in the data active = inhibition above about 25%;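 also: 0% = vehicle and 100% = reference inhibitor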
Granule exo inh: LAMP-1 surface exposure blockers, TALL-104 cells – cell-based, flow cytometry, MLPCN library, primary screen; TALL-104 LAMP-1 surface exposure; cells stimulated with thapsigargin and PMA; inhibition, % at 10 µM; 360,000 tested, 0.66% active; AID 651702, 2012;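 active = inhibition above about 55%, limit read from the data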
Beta2AR agonist: beta2AR agonists driving receptor internalization, primary screen, cell-based, FAP fluorogen, flow cytometry. AID 504454, 2011. 340,000 tested, 0.43% active. response, % (no concentration beside the values). Am2.2-beta2AR cells;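 active = response above a set limit, near 3 SD of response in nonfluorescent compounds, cut at about 42% in these data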
Target sequence (P07550 whole entry, looked up): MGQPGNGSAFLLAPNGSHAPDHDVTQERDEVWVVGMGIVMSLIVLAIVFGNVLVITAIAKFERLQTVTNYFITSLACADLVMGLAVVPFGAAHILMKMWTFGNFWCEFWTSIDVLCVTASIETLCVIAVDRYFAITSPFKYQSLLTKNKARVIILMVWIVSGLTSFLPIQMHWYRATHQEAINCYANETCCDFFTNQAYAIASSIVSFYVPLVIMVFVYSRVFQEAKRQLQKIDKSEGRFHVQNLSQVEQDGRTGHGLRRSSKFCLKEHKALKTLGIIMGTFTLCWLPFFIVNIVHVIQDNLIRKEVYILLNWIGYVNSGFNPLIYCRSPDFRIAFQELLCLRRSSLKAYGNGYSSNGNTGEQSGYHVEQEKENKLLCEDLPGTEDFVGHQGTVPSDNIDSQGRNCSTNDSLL
NOD2-RIPK2 inh: NOD2-RIPK2 binding disruptors in cells, primary screen, fluorescence, CHO cells, BLA complementation. 360,000 tested, 0.38% active. inhibition, % at 4.98 µM. CCF4 ratio. Receptor-interacting serine/threonine-protein kinase 2 (Homo sapiens), O43353. AID 624267, 2012; in the data active = inhibition above about 21%;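 also: 0% = vehicle only and 100% = reference blocker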
ABHD5 PLIN5 PPI: ABHD5-PLIN5 interaction inhibitors, primary screen, cell lysate, split luciferase complementation, luminescence; Perilipin-5 (Homo sapiens) + 1-acylglycerol-3-phosphate O-acyltransferase ABHD5 (Homo …; Split G. princeps luciferase complementation, 4 h; inhibition, % at 4 µM; 360,000 tested, 0.78% active; AID 602281, 2012;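 active = inhibition above the mean inhibition across every tested compound plus 3 SD, cut at about 22% in these data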;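 also: 0% = DMSO only wells and the 100% control is not disclosed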
TLR9-MyD88 inh: inhibitors of TLR9-MyD88 association in cells, primary screen, cell-based, CHO, BLA complementation, fluorescence. 340,000 tested, 0.21% active. CCF4 FRET ratio. Toll-like receptor 9 (Homo sapiens) + Myeloid differentiation primary response protein …. inhibition, % at 4.98 µM;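 active = inhibition above the mean over all tested compounds plus 3 SD, cut at about 21% in these data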;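 also: 0% = DMSO only wells and 100% = clavulanate BLA inhibitor control wells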
Exocytosis CP01: inhibitors of lytic granule exocytosis, confirmation, TALL-104 cells, flow cytometry, Cherry Pick01; shares compounds with Granule exo inh; LAMP-1 externalization; stimulated with PMA plus thapsigargin; inhibition, % at 10 µM; 1,500 tested, 11% active; AID 651954, 2012; in the data active = inhibition above about 60%;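 also: 0% = stimulated vehicle wells and 100% = unstimulated wells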
* marks the source's active call; other numbers are inactive results; / = not tested or not shown.

SMILES | TLR4 MyD88 comp | Granule exo inh | Beta2AR agonist | NOD2-RIPK2 inh | ABHD5 PLIN5 PPI | TLR9-MyD88 inh | Exocytosis CP01
CCOC(=O)n1c(=O)n(Cc2ccccc2)c2ccccc21 | -1 | -2 | -4 | -1 | -1 | 3 | /
COc1cc(CCN(C(=O)c2cccc(S(C)(=O)=O)c2)C(CCc2ccccc2)c2nc3ccccc3[nH]2)cc(OC)c1 (configuration not stated) | / | -2 | / | -1 | 3 | / | /
Cc1ccc(S(=O)(=O)c2cc3c(=O)n4ccccc4nc3n(C3CCCC3)c2=N)cc1 | / | 88* | 14 | -8 | 2 | 1 | -15
OC(CNCCC1C=Nc2ccccc21)Cn1c2ccc(Cl)cc2c2cc(Cl)ccc21 (configuration not stated) | -2 | 71* | 23 | 11 | 20 | -3 | 12
COC(=O)c1cn(C(=O)c2ccc(OC)cc2)c2ccccc12 | / | 70* | 3 | 10 | -2 | 10 | -13
Cc1ccccc1CNC(=O)C1CCCN(c2nnc(C)c3c(C)n(-c4ccccc4)nc23)C1 (configuration not stated) | / | 74* | 6 | 5 | 0 | 3 | 1
COc1ccc(NC(=O)CC2Nc3cccc4cccc(c34)NC2=O)cc1 (configuration not stated) | -7 | 61* | 4 | -17 | 5 | 2 | -13
O=C(Nc1cccc(C(F)(F)F)c1)c1csc(-c2ccncc2)n1 | 10 | 0 | -3 | -1 | 8 | -9 | /
NC(=O)C1CCN(C(=O)c2ccc3c(c2)S(=O)(=O)c2ccccc2C3=O)CC1 | / | -11 | -8 | -12 | 0 | -6 | /
CCOC(=O)C1(CCc2ccccc2)CCN(Cc2cc(OC)c(OC)cc2OC)CC1 | / | 64* | 0 | -4 | 4 | -7 | -2
COc1ccc(CNC(=O)C23CN(Cc4ccccc4)CC2C(c2ccc([N+](=O)[O-])cc2)=NO3)cc1 (configuration not stated) | -9 | 6 | 2 | 12 | -13 | 1 | /
O=C1C2C3C=CC(CNS(=O)(=O)c4ccccc4)(O3)C2C(=O)N1c1ccc(Cl)cc1 (configuration not stated) | -14 | 26 | 2 | -6 | 15 | -6 | /
Cc1onc(-c2ccccc2Cl)c1C(=O)N1CCC(Cc2ccccc2)CC1 | / | 84* | -1 | 7 | 2 | -3 | -12
Cc1ncc(N=Nc2ccccc2Cl)c(-c2ccccc2)n1 | -11 | -6 | -1 | 5 | 5 | 7 | /
CCc1nnc(NC(=O)[C@@H](NS(=O)(=O)c2ccc3c(c2)OCCO3)C(C)C)s1 | / | 58* | 2 | -4 | -3 | -7 | -4
COc1ccccc1N1CCN(C(=O)c2oc3ccc(F)cc3c2C)CC1 | -8 | -7 | 1 | 4 | 2 | -8 | /
CC(C)=CCC/C(C)=C/CNC(=O)C[C@H]1C[C@H](C(=O)N2CCOCC2)[C@@]2(C)c3[nH]c4ccc(Cl)cc4c3CCN2C1=O | / | 70* | 0 | 3 | -1 | -4 | 11
O=C(/C=C/c1ccco1)c1ccc(O)cc1 | -7 | / | / | / | / | / | /
COc1ccccc1CCNC(=O)CCSc1nc(-c2ccco2)cc(C(F)(F)F)n1 | -7 | 64* | -14 | -2 | 1 | 4 | -5
COC(=O)c1cc(NC(=O)CN(c2ccccc2OC)S(=O)(=O)c2ccccc2)ccc1Cl | -1 | 68* | 5 | -4 | -2 | 0 | -9
COCCNC(=S)N/N=C/c1c2ccccc2cc2ccccc12 | / | 12 | 5 | 10 | -6 | 12 | /
C[C@@H](C(=O)Nc1ccc2c(c1)OCCO2)n1nnc2ccccc2c1=O | / | -5 | 5 | 6 | 1 | 7 | /
CC(C)CNC(=O)CCCc1c[nH]c2ccccc12 | -13 | -2 | 1 | 1 | -1 | 3 | /
O=C(Cn1ncc(Cl)c(Cl)c1=O)N1CCN(Cc2ccccc2)CC1 | 24 | -1 | 17 | 18 | 6 | 10 | /
COc1ccc(CC(=O)N(C)CC(=O)Nc2ccc(F)cc2)cc1S(=O)(=O)N1CCOCC1 | / | -2 | -3 | -4 | -5 | 4 | /
SMILES | TLR4 MyD88 comp | Granule exo inh | Beta2AR agonist | NOD2-RIPK2 inh | ABHD5 PLIN5 PPI | TLR9-MyD88 inh | Exocytosis CP01
O=C(CCN1CCN(c2ccccc2)CC1)c1ccc(Br)cc1 | / | 56* | -1 | -8 | -6 | 6 | 12
Nc1ccccc1SCc1ccccc1Cl | / | -3 | 1 | -6 | 1 | / | /
CCN(CC)c1cc(C)c2cc(NC(=O)c3cccs3)ccc2n1 | 2 | 67* | 40 | -7 | -1 | 1 | -13
Clc1ccc(CSc2nncn2-c2ccc3c(c2)OCCO3)cc1 | / | 72* | 6 | 0 | 0 | 16 | -12
COc1ccccc1N(C(=O)c1snc(C(N)=O)c1N)C(C(=O)NCc1ccccc1)c1ccc(C)o1 (configuration not stated) | / | 73* | 8 | -2 | 8 | -9 | -6
COc1ccccc1Cn1c(C)c(C(=O)NCCC#N)sc1=O | / | -2 | / | 3 | 4 | / | /
Cc1c(Cl)cccc1NC(=S)NCc1ccccc1 | -12 | 3 | 1 | -3 | -5 | -4 | /
CC(c1nc2ccccc2[nH]1)n1c(-c2ccncc2)nc2ccccc21 (configuration not stated) | / | 8 | / | 4 | 1 | / | /
CCc1nc2sc(C(C)=O)c(N)c2c2c1CCCC2 | / | 64* | -3 | -3 | -7 | / | -11
O=C1S/C(=C\c2ccc(N3CCOCC3)o2)C(=O)N1c1ccccc1 | 17 | 68* | -10 | 3 | -1 | 6 | 18
Clc1ccc(CSc2nncn2-c2ccccn2)cc1 | -3 | -1 | -8 | 2 | -3 | 9 | /
C[C@@H]1CN([C@@H](C)CO)C(=O)c2cc(C#Cc3ccccc3)cnc2O[C@H]1CN(C)C(=O)c1ccccc1F | / | -2 | / | -7 | -3 | -6 | /
CCOC(=O)C1(CCOc2ccccc2)CCN(Cc2cccc(F)c2)CC1 | / | 64* | -16 | -8 | -2 | 0 | -12
COc1ccc(C(=O)N(CCc2ccccc2)Cc2cccs2)c(OC)c1 | / | 64* | -5 | 4 | -3 | 0 | -10
CN(C)CCC(=O)N1c2ccccc2Sc2ccc(C(F)(F)F)cc21 | / | 67* | -5 | 6 | 9 | 12 | -13
COc1cc(OC)cc(C(=O)Nc2ccc(-c3nc4ccccc4o3)cc2)c1 | -10 | 100* | 18 | -15 | 2 | 3 | 39
CCN1C(=O)C(CC(=O)NCCc2ccccc2)N(NC(=O)c2ccc(Br)cc2)C1=S (configuration not stated) | / | -10 | / | 4 | -2 | 0 | /
